Data on 17 compounds can be found in PubChem BioAssay (Tox21).

Inconclusive results are not listed. A number with no mark means an inactive call. Activity calls are given as the source filed them. Unless noted, the call rests on the fitted dose curve; in most records, active means well fitted curve in the direction sought with a large enough effect in the repeat runs; inconclusive means weak or mixed curves; inactive means no such curve, though single readings can be large; an effect the other way counts as inactive or inconclusive.

Assay [1] addresses Aryl hydrocarbon receptor (Homo sapiens) (UniProt P35869). Description: qHTS assay to identify small molecule that activate the aryl hydrocarbon receptor (AhR) signaling pathway (AID 743085). Further: nearly all actives have a fitted effect of over 15% in size. Further: potency means the concentration at half of the fitted maximal effect.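 On activation: HG2L7.5c1 human HepG2 liver cells with stably integrated DRE-driven firefly reporter; series mostly up to about 70 µM.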 The method in brief: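 AhR agonist activity is inferred from enhanced light output of a DRE-controlled firefly luciferase reporter in HepG2 cells, measured with ONE-Glo following 24 h treatment at 37C.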
Background: Quantitative high-throughput screening tests each substance at several concentrations.

Assay [2] can be described thus: qHTS assay to identify small molecule that activate the aryl hydrocarbon receptor (AhR) signaling pathway - cell viability counter screen (AID 743086). Further: series mostly up to about 70 µM; nearly all actives have a fitted effect of over 45% in size. The method in brief: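 Cytotoxicity counter screen: CellTiter-Fluor signal (30 min, 37 C) in 4000 HepG2 cells/well carrying the DRE-luciferase reporter, following 24 h compound exposure at 37 C.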
Assay [3] has as its target Peroxisome proliferator-activated receptor gamma (Homo sapiens) (UniProt P37231). Description: qHTS assay to identify small molecule agonists of the peroxisome proliferator-activated receptor gamma (PPARg) signaling pathway (AID 743094; active means well fitted activation curve with a large enough effect in the signal ratio in the repeat runs, not every such curve was filed as active; the % refers to the signal ratio). The method in brief:
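Fluorescence-based beta-lactamase readout in HEK293H PPARg UAS-bla cells after 17 h compound exposure (37C) and 1 h B/G FRET substrate incubation at room temperature.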

The target is the same in assay [4]. In words: qHTS assay to identify small molecule antagonists of the peroxisome proliferator-activated receptor gamma (PPARg) signaling pathway (AID 743191; calls by dose curve; further: series mostly up to about 63 µM; nearly all actives have a fitted effect of over 30% in size). The method in brief: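 Beta-lactamase reporter under UAS control in HEK293H PPARg-bla cells; compound treatment 17 h at 37C. Read-out: fluorescence intensity after 1 h room-temperature incubation with LiveBLAzer B/G FRET substrate.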

Assay [5] in a line: qHTS assay for small molecule agonists of the antioxidant response element (ARE) signaling pathway (AID 743202; active means well fitted activation curve with a large enough effect in the signal ratio in the repeat runs, not every such curve was filed as active; the % refers to the signal ratio). The method in brief: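 Beta-lactamase reporter activity, read as fluorescence intensity, reflects ARE/Nrf2 pathway induction in HepG2 cells after 16 h compound exposure at 37 C; substrate loading was 2 h at room temperature.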
A short description of assay [6]: qHTS assay for small molecule agonists of the antioxidant response element (ARE) signaling pathway - cell viability counter screen (AID 743203; calls by dose curve; further: nearly all actives have a fitted effect of over 55% in size). In outline: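 Parallel cytotoxicity read-out for the ARE-bla screen: HepG2 reporter cells, 16 hrs with compounds, then CellTiter-Glo luminescence.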
The nature of assay [7]: qHTS assay for small molecule activators of the heat shock response signaling pathway - cell viability counter screen (AID 743209). Further: nearly all actives have a fitted effect of over 50% in size. The method in brief:
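To flag cytotoxic compounds, HSE-bla HeLa cells plated at 1500 cells/well were dosed for 5 h at 37 C, followed by the reporter FRET read and then CellTiter-Glo, with luminescence recorded 30 min after reagent addition.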

The nature of assay [8]: qHTS assay for small molecule activators of the heat shock response signaling pathway (AID 743210; active means well fitted activation curve with a large enough effect in the signal ratio in the repeat runs, with a control signal flat, not every such curve was filed as active; the % refers to the signal ratio;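 further: HeLa cells with beta-lactamase reporter driven by heat shock elements; series mostly up to about 63 µM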). The method in brief:
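Fluorescence from a cleaved B/G FRET substrate (2.5 h, room temp) reports HSE-driven beta-lactamase in HeLa cells treated 5 h at 37 C with DMSO-dissolved compounds.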

Assay [9] can be described thus: qHTS assay to identify small molecule agonists of the peroxisome proliferator-activated receptor delta (PPARd) signaling pathway - cell viability counter screen (AID 743211). Further: nearly all actives have a fitted effect of over 55% in size. The method in brief:
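qHTS cell viability: PPARd-bla HEK293H; 17 h cpd, 37C; CellTiter-Glo, luminescence at 30 min RT.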

Assay [10] can be described thus: qHTS assay to identify small molecule antagonists of the peroxisome proliferator-activated receptor gamma (PPARg) signaling pathway - cell viability counter screen (AID 743194). Further: nearly all actives have a fitted effect of over 55% in size. The method in brief:
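Viability was measured as CellTiter-Glo luminescence in GeneBLAzer PPARg UAS-bla HEK293H cells. These cells had been exposed 17 h at 37 C to compounds together with rosiglitazone at 50 nM final, with the beta-lactamase readout taken in the same wells.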
On the % scale 0 is the no-effect control and ±100 the full control effect.

Peroxisome proliferator-activated receptor gamma (Homo sapiens), sequence (P37231 whole entry, looked up): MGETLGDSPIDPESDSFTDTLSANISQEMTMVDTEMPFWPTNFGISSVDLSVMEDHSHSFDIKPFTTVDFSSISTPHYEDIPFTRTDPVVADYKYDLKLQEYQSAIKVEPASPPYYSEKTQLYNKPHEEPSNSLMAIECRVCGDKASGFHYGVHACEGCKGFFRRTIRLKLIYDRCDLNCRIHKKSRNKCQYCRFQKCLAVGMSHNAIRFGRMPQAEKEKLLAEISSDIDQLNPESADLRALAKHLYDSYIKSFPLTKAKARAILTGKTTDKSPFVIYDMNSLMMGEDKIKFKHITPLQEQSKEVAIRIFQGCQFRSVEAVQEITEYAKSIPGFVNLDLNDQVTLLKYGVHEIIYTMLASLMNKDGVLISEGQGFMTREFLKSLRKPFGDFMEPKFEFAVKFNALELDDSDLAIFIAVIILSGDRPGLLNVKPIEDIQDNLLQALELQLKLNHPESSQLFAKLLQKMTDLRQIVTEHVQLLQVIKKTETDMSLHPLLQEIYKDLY
Aryl hydrocarbon receptor (Homo sapiens), sequence (P35869 whole entry, looked up): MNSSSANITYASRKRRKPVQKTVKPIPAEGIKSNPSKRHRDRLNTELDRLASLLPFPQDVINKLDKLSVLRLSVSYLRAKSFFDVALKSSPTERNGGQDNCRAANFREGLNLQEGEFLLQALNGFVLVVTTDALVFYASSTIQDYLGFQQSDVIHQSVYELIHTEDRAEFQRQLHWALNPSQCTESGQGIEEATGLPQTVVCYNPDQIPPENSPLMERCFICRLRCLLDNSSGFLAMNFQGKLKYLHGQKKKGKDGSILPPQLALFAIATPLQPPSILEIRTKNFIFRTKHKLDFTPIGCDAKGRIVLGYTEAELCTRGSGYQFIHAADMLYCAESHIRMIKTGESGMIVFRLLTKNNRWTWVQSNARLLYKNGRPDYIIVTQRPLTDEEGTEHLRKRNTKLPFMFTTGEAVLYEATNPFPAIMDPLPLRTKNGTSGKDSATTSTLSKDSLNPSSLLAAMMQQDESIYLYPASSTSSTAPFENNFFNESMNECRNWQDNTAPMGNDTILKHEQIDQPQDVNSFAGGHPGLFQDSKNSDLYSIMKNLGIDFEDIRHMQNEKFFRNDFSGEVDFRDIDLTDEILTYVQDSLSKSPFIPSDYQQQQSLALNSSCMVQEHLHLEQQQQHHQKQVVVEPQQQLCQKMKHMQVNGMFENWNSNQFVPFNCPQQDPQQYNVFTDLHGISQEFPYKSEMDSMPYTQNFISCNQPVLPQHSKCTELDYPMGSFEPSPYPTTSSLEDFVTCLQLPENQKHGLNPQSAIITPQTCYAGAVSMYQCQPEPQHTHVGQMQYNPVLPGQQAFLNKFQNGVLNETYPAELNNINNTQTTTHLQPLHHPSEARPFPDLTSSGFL

For `Cc1ccc(NC(N)=O)cc1`, the Potency entry in [1], in [5] and in assay [7] was “inactive” throughout. For the same compound, the compound was called inactive in assay [2], in assay [3], in [4], in [6], in [8] and in [9].

As for `Nc1cc(S(=O)(=O)O)ccc1O`, the Potency entry in assay [1], in assay [5] and in assay [7] was “inactive” throughout. The outcome in [2], in assay [3], in assay [4], in assay [10], in assay [8] and in assay [9] was inactive.

Regarding `Cc1nc2ccc(Cl)cc2[nH]1`, the Potency in assay [1] was 30.6 µM (active). The compound was called inactive in [2], in [3], in assay [4], in assay [6], in [8] and in assay [9]. The Potency result in assay [5] and in assay [7] was “inactive” in each case.

On to `C/C=C(\C)C(=O)OC/C=C(\C)CCC=C(C)C`, for which the Potency result in assay [1], in assay [5] and in assay [7] was “inactive” throughout. Moreover, the call in [2], in assay [3], in assay [4], in assay [6] and in [9] was inactive.

As to `CC(C)=CCC/C(C)=C\C#N`, the Potency result in [1], in assay [5] and in assay [7] was “inactive” throughout. Moreover, the result in [2], in assay [3], in assay [4], in assay [6], in assay [8] and in assay [9] was inactive.

On to `CC[N+](C)(CC)CC`, for which the Potency result in assay [1], in [5] and in assay [7] was “inactive” throughout. Besides, the result in assay [2], in assay [3], in [10], in [6], in [8] and in assay [9] was inactive.

Regarding `CCOC(=O)CC(C(C)=O)C(C)=O`, the Potency result in assay [1], in assay [5] and in assay [7] was “inactive” throughout. Further, the compound was called inactive in assay [2], in assay [3], in assay [4], in assay [6], in assay [8] and in [9].

Regarding `COC(C)(C)CC(C)=O`, the Potency entry in [1], in assay [5] and in [7] was “inactive” in each case. Besides, the compound was called inactive in assay [2], in [3], in assay [10], in assay [6], in assay [8] and in [9].

On to `Cc1ccc(O)c([N+](=O)[O-])c1`, for which the Potency result in [1], in [5] and in assay [7] was “inactive” throughout. In addition, the compound was called inactive in assay [2], in [3], in [4], in assay [10], in assay [8] and in assay [9].

For `Cc1ccccc1C#N`, the Potency entry in assay [1] and in assay [7] was “inactive” throughout. For the same compound, the call in [2], in [3], in assay [4], in assay [10], in assay [6] and in [8] was inactive. Moreover, in [9], the call was inactive.

In the case of `CCCOc1ccc(C(=O)OCCN(CC)CC)cc1N`, the Potency in assay [1] is 1.33 µM (active). Moreover, the result in assay [2], in assay [3], in assay [4], in assay [10], in assay [6] and in assay [8] was inactive. In assay [9], the result was inactive. In [7], the Potency result was “inactive”.

`CC(O)C(CO)C(C)O` (stereo not given): the Potency entry in [1], in assay [5] and in assay [7] was “inactive” in each case. Moreover, the call in [2], in [3], in [4], in assay [6], in [8] and in assay [9] was inactive.

As to `N=C(N)N1CCc2ccccc2C1`, in assay [1], the Potency result is “inactive”. Moreover, the result in assay [2] and in assay [3] was inactive. Further, in [4], the ratio activity, negative = inhibition is -11.9% [at 5.95 µM]. Also, the activation was -8.74% [at 8.36 µM] in assay [5] and -0.5% [at 5.95 µM] in [8]. Besides, the results for the activity change, negative = cytotoxicity in assay [7] and in assay [9] were 14.1% [at 5.95 µM] and 3.73% [at 5.95 µM], respectively.

Take `CCN1CCN(C(=O)N[C@@H](C(=O)N[C@@H]2C(=O)N3[C@@H]2SC(C)(C)[C@H]3C(=O)O)c2ccccc2)C(=O)C1=O`: the Potency entry in [1], in assay [5] and in [7] was “inactive” in each case. Besides, the compound was called inactive in assay [2], in [3], in assay [4], in assay [10], in assay [8] and in [9].

As for `OCCC(F)(F)C(F)(F)C(F)(F)C(F)(F)C(F)(F)C(F)(F)F`, the Potency result in assay [1], in assay [5] and in assay [7] was “inactive” throughout. Further, the compound was classed as inactive in assay [2], in [3], in [4], in [6], in assay [8] and in [9].

Take `C=CC(=O)OCC[N+](C)(C)C`: the Potency entry in [1] and in assay [7] was “inactive” throughout. Further, the outcome in [2], in [3], in assay [4], in [10], in assay [6] and in [8] was inactive. The outcome in [9] was inactive.

Regarding `COC(=O)N/N=C/c1c[n+]([O-])c2ccccc2[n+]1[O-]`, the Potency result in [1] and in assay [7] was “inactive” throughout. The call in assay [2], in assay [3], in assay [4], in assay [10], in assay [8] and in assay [9] was inactive.
